The list is not random: actives were taken first. Their share in the collection is about 21%.
Pf growth 96h = Primary qHTS for delayed death inhibitors of the malarial parasite plastid, 96 hour incubation. P. falciparum luciferase reporter growth, 96 h. Potency, µM (highest dose often 28.7 µM), most hits filed as inhibitors. 320,000 compounds, 6.9% hits. AID 504834, 2011
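P. falciparum expressing integrated firefly luciferase, in erythrocytes at 2% hematocrit, 0.05% parasitemia, incubated with compounds 96 h at 37 C, 5% CO2. Growth inhibition read as loss of luminescence; two-generation exposure targets delayed-death apicoplast inhibitors.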
Cycloheximide cs = Cycloheximide Counterscreen for Small Molecule Inhibitors of Shiga Toxin; max response, %; 300,000 compounds, 12% hits; cell reporter, cycloheximide protein synthesis inhibition counterscreen; in the data active = max response mostly above about 13%, no sharp cut-off; inactive = mostly below about 14%; note: read at 38.3 µM for the half of the compounds with a filed dose
Shiga inhibitor = A qHTS for Small Molecule Inhibitors of Shiga Toxin. AID 2315, 2010. 290,000 compounds, 9.2% hits. Vero cells, Shiga toxin protein synthesis inhibition reporter. inhibition, % at 38.7 µM; in the data active = inhibition mostly above about 28%, no sharp cut-off; inactive = mostly below about 43%
AMA1 RON2 block = qHTS for Inhibitors of AMA1-RON; Towards Development of Antimalarial Drug Lead: Primary Screen; AID 720542, 2013; Potency, µM (top dose mostly 58.2 µM), most hits filed as inhibitors; Plasmodium falciparum AMA1 (3D7) - RON2 peptide interaction; 360,000 compounds, 0.2% hits; AlphaScreen AMA1-biotinylated RON2 peptide binding; note: nearly all actives have a fitted effect of over 45% in size
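AMA1 (3D7) with his tag at 25 nM final met compounds first, then biotinylated RON2 peptide at 25 nM; detection used donor plus acceptor beads, 10 µg/mL apiece, read by AlphaScreen after 30 min at room temperature.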
HCV inh = qHTS Assay for Inhibitors of Hepatitis C Virus (HCV); Huh7.5.1 HCVcc-Cre infection, luciferase reporter, 44 h; Potency, µM (doses to about 41.8 µM), most hits filed as inhibitors; 340,000 compounds, 3.4% hits
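Luciferase read-out (15 sec integration) after a 15 min room-temperature substrate step quantifies HCVcc-Cre infection. Cells, 1,000 per well, had compound added 4 h post-plating, then virus at ~0.5 moi, and were cultured 44 h.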
Pf growth 48h = Primary qHTS for delayed death inhibitors of the malarial parasite plastid, 48 hour incubation; P. falciparum luciferase growth in erythrocytes, 48 h; Potency, µM (highest dose often 28.7 µM), actives largely listed as inhibitors; 310,000 compounds, 5.9% hits; AID 504832, 2011
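Compounds are pin-transferred into medium, infected erythrocytes (2% hematocrit, 0.1% parasitemia final) are added, and plates sit one parasite generation at 37 C in 5% CO2. Detection reagent is then added and luminescence measured.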
Large screens that a line does not name were inactive. Unless noted, calls come from the whole dose curve; as a rule, active = well fitted curve in the direction sought with a large enough effect; inconclusive = small, poorly fitted or top-dose-only effect, or another doubt; inactive = no such curve, though single readings can be large; an effect the other way counts as inactive or inconclusive.

CCOc1ccc(N(CC(=O)NCc2ccc(OC)cc2)S(C)(=O)=O)cc1	Cycloheximide cs 34, Shiga inhibitor 56
Cc1cc(C)c(C)c(S(=O)(=O)N2CCN(C(=O)CNC(=O)c3ccco3)CC2)c1C	HCV inh inconclusive (no result: Cycloheximide cs, Shiga inhibitor)
O=C(Nc1ccc(C(=O)Oc2ccccc2)c(O)c1)c1ccccc1	Cycloheximide cs 28, Shiga inhibitor 82, Pf growth 48h inconclusive
COc1ccc(C2CC(c3cccs3)=NN2C(=O)CCCC(=O)O)cc1OC (centres undefined)	none (no result: Pf growth 96h, Cycloheximide cs, Shiga inhibitor, HCV inh, Pf growth 48h)
O=C(O)c1ccc(/C=N/Nc2cccc(C(F)(F)F)c2)cc1	Cycloheximide cs 56, Shiga inhibitor 120
CCOC(=O)N1CCC(N(CCN(C)C)C(=S)Nc2ccc(Oc3ccccc3)cc2)CC1	HCV inh 11µM
CCOc1ccc(-c2nnc(-c3ccncc3)o2)cc1	Pf growth 96h 2.94µM, Cycloheximide cs 49.7
CCN1C(=O)S/C(=C/c2c(OCc3ccc(C(=O)O)cc3)ccc3ccccc23)C1=O	Pf growth 96h 6.6µM, AMA1 RON2 block inconclusive, Pf growth 48h inconclusive
COC(=O)c1cc(=O)n(CCc2ccccc2)c(=Nc2ccc(F)cc2)s1	Pf growth 96h 4.1µM, Pf growth 48h inconclusive
CCN1C(=O)/C(=C2\C=Cc3ccccc3N2CC)OC1=S	none (no result: Pf growth 96h, Cycloheximide cs, Shiga inhibitor, Pf growth 48h)
CCNc1sc(C(=O)c2cccs2)c(N)c1C#N	HCV inh 12.6µM
CSCC[C@H](NC(=O)c1ccc(Cl)c(S(=O)(=O)N2CCCC2)c1)c1nc2ccccc2[nH]1	Pf growth 96h 10.4µM, Pf growth 48h 11.7µM
Cc1ccc(-n2c(-c3ccccc3)c[n+]3c2CCc2ccccc2-3)c(C)c1	HCV inh inconclusive, Pf growth 48h 0.93µM
CN(C)S(=O)(=O)c1cccc(NC(=O)c2cccc(S(=O)(=O)N3CCCCC3)c2)c1	Pf growth 96h inconclusive, HCV inh inconclusive, Pf growth 48h inconclusive (no result: Cycloheximide cs, Shiga inhibitor)
CCOCCCNCc1ccc(Cl)cc1	none
Cc1noc(C)c1S(=O)(=O)Nc1ccc(C#N)cc1	none
Cc1onc(-c2ccccc2)c1C(=O)N/N=C/c1cc(Br)c(Br)o1	Pf growth 96h 13µM, Pf growth 48h inconclusive
Cc1ccnc(N/C=C(\C#N)c2nc(-c3cccc(Br)c3)cs2)c1	Pf growth 96h 2.9µM, Cycloheximide cs 15, HCV inh inconclusive, Pf growth 48h 12µM
CCC1=Nc2cc(C(=O)NCCCOC)ccc2Sc2ccccc21	HCV inh inconclusive (no result: Pf growth 48h)
O=C(O)[C@H]1C(=CCO)O[C@H]2CC(=O)N12	none (no result: Cycloheximide cs, Shiga inhibitor, AMA1 RON2 block, HCV inh)
Cc1cccn2c(=O)c3cc(C(=O)NCC4CCCO4)c(=N)n(CCN4CCOCC4)c3nc12 (centres undefined)	none (no result: Pf growth 48h)
CCCCSc1nc(NCc2ccco2)c2c3c(sc2n1)COC(C)(C)C3	Pf growth 96h inconclusive, Cycloheximide cs 44.3, Shiga inhibitor 69.8, Pf growth 48h 10.4µM
C/C(=N\NC(=O)C1CC1(c1ccccc1)c1ccccc1)c1cccc([N+](=O)[O-])c1 (centres undefined)	Pf growth 96h inconclusive, HCV inh inconclusive
Cc1cc(=O)oc2cc(OCC(=O)NCc3ccccn3)ccc12	Pf growth 96h inconclusive, Pf growth 48h inconclusive
O=C(NCc1ccco1)c1ccc(CNc2c(N3CCCCC3)c(=O)c2=O)cc1	Pf growth 96h 10.4µM
Cc1cccc(-c2cc3nc4c(c(N5CCOCC5)n3n2)CCCC4)c1	Cycloheximide cs 32, Shiga inhibitor 73, HCV inh inconclusive, Pf growth 48h inconclusive
CCN(Cc1ccncc1)Cc1ccc(OC)cc1OC	none
COc1cc2c(cc1OC)/C(=C/C(=O)c1cccc([N+](=O)[O-])c1)NCC2	Pf growth 96h inconclusive, HCV inh inconclusive, Pf growth 48h inconclusive
CCn1c(Cn2nnc(-c3ccccc3)n2)nnc1SCC(=O)Nc1cccc(C(C)=O)c1	HCV inh 35µM (no result: Pf growth 48h)
COc1ccc(N2C(=O)c3cccc4cccc(c34)C2=O)cc1	Pf growth 96h inconclusive
O=C(CCCSc1ccccc1)Nc1nc(-c2ccccn2)cs1	Pf growth 96h 7.4µM, AMA1 RON2 block inconclusive, HCV inh inconclusive (no result: Pf growth 48h)
O=C(O)c1cc(N/N=C/c2ccc(-c3ccccc3)cc2)ccc1Cl	Cycloheximide cs 99.5, Shiga inhibitor 131.9
Cc1ccc(C(=O)OCC(=O)NCCc2ccccc2)cc1S(=O)(=O)N1CCOCC1	none (no result: Cycloheximide cs, Shiga inhibitor)
CCCCC(CC)C(=O)O (centres undefined)	none (no result: Pf growth 96h, Cycloheximide cs, Shiga inhibitor, Pf growth 48h)
COc1ccc(C(=O)NN2CCOCC2)cc1	none

Source: PubChem BioAssay
